PubChem BioAssay (NCI)
This is part of a sample that, as a whole, favours compounds with a hit. Of some 79,000 tested, about 15% had one in any assay. Calls of active or inactive are those of the source. Cut-off read from the data, not from the text of the source: active = growth inhibition above about 70%; inactive = the rest.

Key:
[1] = NCI Yeast Anticancer Drug Screen. Data for the rad52 strain (AID 147);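 note: 0% = growth of vehicle-treated control cultures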; conditions: S. cerevisiae rad52 mutant growth inhibition, active compounds read high
Outline: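 Growth of repair-deficient yeast cells was compared between compound-treated and vehicle-treated cultures to give percent inhibition.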

[2] = NCI Yeast Anticancer Drug Screen. Data for the wt1 strain (AID 149);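 note: 0% = growth of vehicle-treated wt1 cultures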; conditions: S. cerevisiae wt1 strain (SPY 50644) growth inhibition, active compounds read high
Outline: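 Compounds are added to wt1 yeast cultures. Growth is then measured. Inhibition is expressed relative to vehicle-treated controls.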

[3] = NCI Yeast Anticancer Drug Screen. Data for the rad50EPP+ strain (AID 151);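 note: 0% = growth of vehicle-treated control cultures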; conditions: S. cerevisiae rad50 mutant strain, active compounds read high
Outline: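 Measured: growth inhibition of rad50EPP+ yeast. Reference: vehicle-treated controls. Screen uses strains with defined genetic alterations in DNA damage repair or cell cycle control.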

[4] = NCI Yeast Anticancer Drug Screen. Data for the mgt1 strain (AID 153); conditions: S. cerevisiae mgt1 mutant growth inhibition, active compounds read high
Outline: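 Compounds were applied to mgt1 mutant yeast, and growth was then compared against vehicle-treated control cultures to give percent inhibition.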

[5] = NCI Yeast Anticancer Drug Screen. Data for the rad50 strain (AID 155);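 note: 0% = growth of vehicle-only cultures of the same strain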; conditions: S. cerevisiae rad50 strain growth inhibition, active compounds read high
Outline: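 Inhibition values express reduced yeast growth in compound-treated cultures relative to vehicle-treated controls.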

[6] = NCI Yeast Anticancer Drug Screen. Data for the mec2-1 strain (AID 157); conditions: S. cerevisiae mec2-1 strain, active compounds read high
Outline: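 Compounds were applied to mec2-1 yeast cells. Their growth was then compared with that of vehicle-treated cultures to give growth inhibition.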

[7] = NCI Yeast Anticancer Drug Screen. Data for the rad14 strain (AID 159);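 note: 0% = growth of vehicle-treated control cultures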; conditions: S. cerevisiae rad14 strain growth inhibition, active compounds read high
Outline: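 A mutant yeast strain defective in DNA damage repair is treated with compound; inhibition of its growth is scored against untreated, vehicle-exposed cultures.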

[8] = NCI Yeast Anticancer Drug Screen. Data for the sgs1 mgt1 strain (AID 161);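 note: 0% = growth of cultures given vehicle only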; conditions: S. cerevisiae sgs1 mgt1 strain, active compounds read high
Outline: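 Growth of a repair-deficient yeast mutant was monitored after compound treatment and expressed as inhibition relative to vehicle-treated cultures.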

[9] = NCI Yeast Anticancer Drug Screen. Data for the CLN2oe strain (AID 163);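 note: 0% = growth of vehicle-only control cultures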; conditions: S. cerevisiae CLN2oe strain, active compounds read high
Outline: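 Cells of an engineered yeast line with disturbed cell-cycle regulation are treated with compound. Inhibition of growth is then calculated relative to the vehicle-treated reference.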

[10] = NCI Yeast Anticancer Drug Screen. Data for the cln2 rad14 strain (AID 165);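 note: 0% = growth equal to vehicle treated cultures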; conditions: S. cerevisiae cln2 rad14 strain, active compounds read high
Outline: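 Strain: cln2 rad14 yeast, altered in cell cycle control and DNA damage repair. Read-out: growth inhibition vs vehicle.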

[11] = NCI Yeast Anticancer Drug Screen. Data for the bub3 strain (AID 167); conditions: S. cerevisiae bub3 mutant strain, active compounds read high
Outline: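 Steps: expose the mutant yeast strain to compound; grow alongside vehicle-treated cultures; measure growth; express inhibition against the vehicle cultures.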

[12] = NCI Yeast Anticancer Drug Screen. Data for the wt2 strain (AID 169);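 note: 0% = growth of vehicle-treated yeast cultures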; conditions: S. cerevisiae wt2 strain growth inhibition, active compounds read high
Outline: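 Growth of compound-treated yeast is measured and expressed as inhibition relative to vehicle-only controls.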

[13] = NCI Yeast Anticancer Drug Screen. Data for the mlh1 strain (AID 171);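 note: 0% = growth of vehicle-treated control cultures of the same strain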; conditions: S. cerevisiae mlh1 strain growth inhibition, active compounds read high
Outline: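 Test agents were incubated with yeast bearing a defined DNA damage repair or cell cycle control alteration; values are growth inhibition normalised to vehicle-treated cultures.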

[14] = NCI Yeast Anticancer Drug Screen. Data for the sgs1 strain (AID 173);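 note: 0% = growth of vehicle-only control cultures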; conditions: S. cerevisiae sgs1 mutant, active compounds read high
Outline: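 Strain with an altered DNA repair or cell cycle pathway exposed to compound. Growth then measured. Value = inhibition versus vehicle control.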

[15] = NCI Yeast Anticancer Drug Screen. Data for the mlh1 rad18 strain (AID 175); conditions: S. cerevisiae mlh1 rad18 strain growth inhibition, active compounds read high
Outline: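 A repair-deficient yeast strain is exposed to test compound, and growth is scored relative to vehicle-treated controls.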

[16] = NCI Yeast Anticancer Drug Screen. Data for the rad18 strain (AID 177); conditions: S. cerevisiae rad18 mutant growth inhibition, active compounds read high
Outline: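 DNA-repair-defective yeast; compound treatment; growth inhibition scored against vehicle.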

[17] = at 5.0 µM (retest, dose inferred, filed as 0.5)
[18] = at 50.0 µM (retest, dose inferred, filed as 5.0)

Measured: growth inhibition

O=C(NOC(=O)c1ccc([N+](=O)[O-])cc1)c1ccc(Cl)cc1
active: [1]; at 33.0 µM 89% | [1]; at 100.0 µM 97% | [2]; at 33.0 µM 84% | [2]; at 100.0 µM 96% | [3]; at 33.0 µM 85% | [3]; at 100.0 µM 94% | [4]; at 33.0 µM 90% | [4]; at 100.0 µM 97% | [5]; at 33.0 µM 83% | [5]; [18] 89% | [5]; at 50.0 µM 92.4% | [5]; at 100.0 µM 95% | [6]; at 33.0 µM 82% | [6]; [18] 93% | [6]; at 50.0 µM 92.7% | [6]; at 100.0 µM 97% | [7]; at 33.0 µM 88% | [7]; at 100.0 µM 97% | [8]; [18] 94% | [8]; at 50.0 µM 91.3% | [9]; at 33.0 µM 80% | [9]; at 100.0 µM 98% | [10]; [18] 96% | [10]; at 50.0 µM 89% | [11]; [18] 89% | [11]; at 50.0 µM 90% | [11]; at 100.0 µM 95% | [12]; at 33.0 µM 87% | [12]; at 100.0 µM 97% | [13]; at 33.0 µM 89% | [13]; at 100.0 µM 96% | [14]; at 33.0 µM 88% | [14]; at 100.0 µM 95% | [15]; [18] 96% | [15]; at 50.0 µM 89.7% | [16]; at 33.0 µM 90% | [16]; at 100.0 µM 96%
inactive: [1]; at 1.2 µM -1% | [1]; at 3.7 µM 4% | [1]; at 11.0 µM 31% | [2]; at 1.2 µM -30% | [2]; at 3.7 µM -31% | [2]; at 11.0 µM -9% | [3]; at 1.2 µM -19% | [3]; at 3.7 µM 23% | [3]; at 11.0 µM 68% | [4]; at 1.2 µM -58% | [4]; at 3.7 µM -33% | [4]; at 11.0 µM 1% | [5]; at 1.2 µM -36% | [5]; at 3.7 µM -40% | [5]; [17] 6% | [5]; at 11.0 µM 10% | [6]; at 1.2 µM -84% | [6]; at 3.7 µM -64% | [6]; [17] -4% | [6]; at 11.0 µM -15% | [7]; at 1.2 µM -52% | [7]; at 3.7 µM -27% | [7]; at 11.0 µM -7% | [8]; [17] 10% | [9]; at 1.2 µM -18% | [9]; at 3.7 µM 6% | [9]; at 11.0 µM 15% | [10]; [17] 36% | [11]; at 1.2 µM -19% | [11]; at 3.7 µM -18% | [11]; [17] 0% | [11]; at 11.0 µM -4% | [11]; at 33.0 µM 67% | [12]; at 1.2 µM -47% | [12]; at 3.7 µM -27% | [12]; at 11.0 µM 11% | [13]; at 1.2 µM -35% | [13]; at 3.7 µM -35% | [13]; at 11.0 µM -1% | [14]; at 1.2 µM -39% | [14]; at 3.7 µM -17% | [14]; at 11.0 µM 48% | [15]; [17] 14% | [16]; at 1.2 µM -11% | [16]; at 3.7 µM 2% | [16]; at 11.0 µM 43%

O=C(/C=C/c1ccsc1)c1cccs1
inactive: [1]; at 1.2 µM -16% | [1]; at 3.7 µM -18% | [1]; at 11.0 µM -9% | [1]; at 33.0 µM -12% | [2]; at 1.2 µM -33% | [2]; at 3.7 µM -41% | [2]; at 11.0 µM -35% | [2]; at 33.0 µM -35% | [2]; at 100.0 µM 17% | [3]; at 1.2 µM 5% | [3]; at 3.7 µM 11% | [3]; at 11.0 µM 21% | [3]; at 33.0 µM 54% | [4]; at 1.2 µM 3% | [4]; at 3.7 µM -2% | [4]; at 11.0 µM -4% | [4]; at 33.0 µM 10% | [5]; at 1.2 µM 21% | [5]; at 3.7 µM 19% | [5]; [17] -15% | [5]; at 11.0 µM 22% | [5]; at 33.0 µM 27% | [5]; [18] 11% | [5]; at 50.0 µM 46.6% | [6]; at 1.2 µM -3% | [6]; at 3.7 µM -7% | [6]; [17] 4% | [6]; at 11.0 µM -2% | [6]; at 33.0 µM 8% | [6]; [18] 11% | [6]; at 50.0 µM 19.9% | [7]; at 1.2 µM 3% | [7]; at 3.7 µM 0% | [7]; at 11.0 µM -8% | [7]; at 33.0 µM 9% | [8]; [17] -1% | [8]; [18] 33% | [8]; at 50.0 µM 66.6% | [9]; at 1.2 µM 4% | [9]; at 3.7 µM 14% | [9]; at 11.0 µM 3% | [9]; at 33.0 µM 5% | [10]; [17] 37% | [10]; [18] 42% | [10]; at 50.0 µM 4.55% | [11]; at 1.2 µM 1% | [11]; at 3.7 µM 28% | [11]; [17] -11% | [11]; at 11.0 µM 11% | [11]; at 33.0 µM 23% | [11]; [18] 66% | [11]; at 50.0 µM 15.2% | [12]; at 1.2 µM -24% | [12]; at 3.7 µM -36% | [12]; at 11.0 µM -31% | [12]; at 33.0 µM -29% | [13]; at 1.2 µM 6% | [13]; at 3.7 µM 3% | [13]; at 11.0 µM -8% | [13]; at 33.0 µM 25% | [14]; at 1.2 µM -15% | [14]; at 3.7 µM -23% | [14]; at 11.0 µM -24% | [14]; at 33.0 µM -17% | [15]; [17] -9% | [15]; [18] 69% | [15]; at 50.0 µM 44.6% | [16]; at 1.2 µM -3% | [16]; at 3.7 µM -5% | [16]; at 11.0 µM -12% | [16]; at 33.0 µM -6%
active: [1]; at 100.0 µM 82% | [3]; at 100.0 µM 95% | [4]; at 100.0 µM 92% | [5]; at 100.0 µM 92% | [6]; at 100.0 µM 98% | [7]; at 100.0 µM 87% | [9]; at 100.0 µM 84% | [11]; at 100.0 µM 97% | [12]; at 100.0 µM 85% | [13]; at 100.0 µM 96% | [14]; at 100.0 µM 83% | [16]; at 100.0 µM 84%
